Hits are enriched below; roughly 1.6% of the tested compounds scored in any of these assays.
KCNQ2 pot: KCNQ2 (rat) channel potentiation; CHO-K1 KCNQ2, FluxOR thallium flux fluorescence; stronger effect = higher value; B-score at 10 µM; 310,000 tested, 0.54% active; AID 2239;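 active = fluorescence ratio B-score at least 3 SD of library B-scores, with initial fluorescence B-score within 3 of them, cut at about 5.3 in these data; same plate scores as AID 2156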;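 also: B-score of peak minus minimum over baseline fluorescence ratio after K+ and Tl+ stimulus; positive B-score means potentiation of KCNQ2 with more thallium influx and brighter signal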
KCNQ2 inh: inhibitors of rat KCNQ2 potassium channel. AID 2156. B-score at 10 µM. CHO-K1 KCNQ2, FluxOR thallium flux, 20 min; stronger effect = lower value. 310,000 tested, 1.1% active. O88943;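 active = fluorescence ratio B-score at most minus 3 library SDs, with starting brightness B-score within 2 library SDs, cut at about -5.5 in these data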
Kir21 confirm: confirmation of mouse Kir2.1 potassium channel inhibitors; shares compounds with KCNQ2 pot; Kir2.1-expressing cells, FluxOR thallium flux fluorescence; stronger effect = lower value; Tl flux remaining, % of negative control (stronger effect = lower value), % at 10 µM; 2,300 tested, 41% active;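 active = Primary-screen hit whose thallium flux fell at least 3 control SD below untreated wells in both duplicates, with normal baseline fluorescence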;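 also: 0% = blank wells without stimulus and 100% = stimulated no-compound controls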
HEK293 Tl flux: parental HEK293 activity in Kir2.1 inhibitor counter-screen; shares compounds with KCNQ2 pot; FluxOR signal as % of negative control (100 = no effect), % at 10 µM; AID 2105; 2,300 tested, 19% active; parental HEK293 cells, FluxOR thallium flux fluorescence; 0% = unstimulated blank wells;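 active = dye signal at least 3 control SD above or below untreated wells in both duplicates, raw fluorescence within 3, either direction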;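 also: percent is based on the flux ratio of peak minus minimum fluorescence over baseline F0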
CHO-K1 ctr: parental CHO-K1 activity in KCNQ2 potentiator counter-screen; shares compounds with KCNQ2 pot; parental CHO-K1 cells, FluxOR thallium flux fluorescence; zero = vehicle mean+3SD, 100% = vehicle-minus-blank window; activity increase over 3SD of controls, % at 10 µM; 1,200 tested, 43% active;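 active = signal rise of at least 3 SD above the untreated control mean, in both duplicate wells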;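 also: counter screen of KCNQ2 potentiator hits so any rise reflects channel-independent effects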
KCNQ1 pot spec: human KCNQ1 counter-target activity of KCNQ2 potentiators; 1,200 tested, 28% active; shares compounds with KCNQ2 pot; AID 2283; activation over 3SD threshold, % at 10 µM; CHO KCNQ1 stable, FluxOR thallium flux fluorescence; beyond 3SD, as % of vehicle-control signal;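 active = fluorescence ratio rise of at least 3 SD of vehicle wells above their mean, in both replicate wells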;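 also: 0% = vehicle mean plus 3 SD and 100% = vehicle minus unstimulated blank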
Target sequence (P51787 whole entry, looked up): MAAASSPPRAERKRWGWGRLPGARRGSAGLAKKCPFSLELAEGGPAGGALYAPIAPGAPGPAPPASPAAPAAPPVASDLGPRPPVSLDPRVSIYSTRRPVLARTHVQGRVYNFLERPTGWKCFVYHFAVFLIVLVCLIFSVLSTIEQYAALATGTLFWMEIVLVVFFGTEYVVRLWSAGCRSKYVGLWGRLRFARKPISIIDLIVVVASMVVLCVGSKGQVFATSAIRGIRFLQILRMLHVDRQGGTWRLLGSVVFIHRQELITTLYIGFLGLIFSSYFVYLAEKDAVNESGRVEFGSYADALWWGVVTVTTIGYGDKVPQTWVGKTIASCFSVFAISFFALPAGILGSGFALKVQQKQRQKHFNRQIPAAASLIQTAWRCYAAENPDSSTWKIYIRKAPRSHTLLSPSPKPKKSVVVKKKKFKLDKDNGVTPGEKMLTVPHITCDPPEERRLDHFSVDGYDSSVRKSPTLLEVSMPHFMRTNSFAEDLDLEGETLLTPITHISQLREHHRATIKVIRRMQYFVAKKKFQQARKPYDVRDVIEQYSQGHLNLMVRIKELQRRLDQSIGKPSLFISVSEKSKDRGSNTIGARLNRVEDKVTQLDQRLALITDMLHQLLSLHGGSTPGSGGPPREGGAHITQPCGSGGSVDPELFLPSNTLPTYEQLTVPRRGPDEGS
KCNQ2 pot conf: confirmation of rat KCNQ2 potassium channel potentiators | shares compounds with KCNQ2 pot | potentiation, less the hit threshold, % at 10 µM | 1,200 tested, 68% active | CHO-KCNQ2 cells, FluxOR thallium flux fluorescence;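 active = fluorescence ratio rising 3 SD or more over the vehicle control mean in both replicates, plus primary screen hit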;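 also: peak minus minimum thallium fluorescence divided by baseline after K/Tl stimulus; 0% = vehicle mean plus 3 SD and 100% = vehicle minus unstimulated blank difference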
Kir21 spec: tests whether KCNQ2 potentiators also affect mouse Kir2.1; shares compounds with KCNQ2 pot; 1,200 tested, 2% active; AID 2345; activity over 3SD threshold, % at 10 µM; HEK293 Kir2.1, FluxOR thallium flux fluorescence;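 active = fluorescence ratio rise of at least 3 SD above the vehicle-control mean, seen in both replicates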;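 also: 0% = vehicle mean plus 3 SD and 100% = vehicle minus no-stimulus blank window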
KCNQ2 W236L pot: potentiates the retigabine-insensitive rat KCNQ2 W236L mutant channel; shares compounds with KCNQ2 pot; CHO KCNQ2-W236L, automated patch clamp current; current increase over 3SD of negative controls (%), stronger effect = higher value, % at 25 µM; 940 tested, 10% active;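 active = current increase at least 3 SD of the untreated controls above them in both duplicate recordings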
* hit, by the source's call; i = inactive; nt = not tested or not shown.

SMILES	KCNQ2 pot	KCNQ2 inh	Kir21 confirm	HEK293 Tl flux	others
CCOc1ccc(CN(C)CC(=O)Nc2cccc3ccccc23)cc1OC	nt	i	nt	nt
CN(Cc1ccccc1)CC(O)COc1ccc(CNCc2cccnc2)cc1 (stereo not given)	nt	i	nt	nt
c1ccc(COc2ccc(OCCCNC3CCCC3)cc2)cc1	nt	i	30.0%*	i
S=C(Nc1ccc(Cl)cc1Cl)NC1CCN(Cc2ccccc2)CC1	0.91	i	nt	nt
CCCc1nc(SCC(=O)c2ccccc2)c2c(=O)n(C)c(=O)n(C)c2n1	24.9*	i	i	i	CHO-K1 ctr=67.0*;KCNQ1 pot spec=78.7*;KCNQ2 pot conf=56.2*;Kir21 spec=-26.2;KCNQ2 W236L pot=i
COc1ccc(CNCCC(c2ccc(F)cc2)c2ccc(OC)cc2)cc1 (stereo not given)	nt	i	nt	nt
COC(=O)c1ccc(Oc2nc(NC(C)C)nc(N(C)C)n2)cc1	10.6*	i	i	i	CHO-K1 ctr=-16.5;KCNQ1 pot spec=-12.5;KCNQ2 pot conf=-25.7;Kir21 spec=-32.0
Cc1ccccc1-n1ncc2c1CC(C)(C)CC2NC(=O)c1cn[nH]c1C (stereo not given)	nt	i	nt	nt
COc1ccccc1CCNCc1ccc(OC)c(OCc2ccccc2)c1	nt	i	i	i
COc1ccc(CCNc2ncnc3sc(C)cc23)cc1OC	nt	i	65.0%*	i
O=C(Oc1c(-c2ccccc2)oc2ccccc2c1=O)c1ccccc1	nt	i	nt	nt
Cc1ccc(C(=O)N2CCN(c3ccccc3)CC2)cc1S(=O)(=O)N1CCCC1	1.72	i	i	i
COC(=O)CSc1nc2c(c(-c3ccco3)c1C#N)CCCC2	11.3*	i	i	i	CHO-K1 ctr=7.8*;KCNQ1 pot spec=-35.0;KCNQ2 pot conf=27.8*;Kir21 spec=-36.4;KCNQ2 W236L pot=i
CC(C)=CCc1c(O)c(CC=C(C)C)c2c(c1O)C(=O)CC(c1ccc(O)cc1)O2 (stereo not given)	nt	i	nt	nt
CCOC(=O)c1nnn(-c2nonc2N)c1CSc1ccc(C)cc1	1.07	i	71.0%*	i
CCOc1cc(CNC(C)(C)CO)cc(Br)c1OCc1ccc(Cl)cc1Cl	-7.69	-7.69*	22.5%*	i
Cc1ccc(NS(=O)(=O)c2cc3[nH]c(=O)c(=O)[nH]c3cc2C)c(C)c1	nt	i	nt	nt
CN(CCOc1ccc(Cl)cc1)C(=O)C1CCN(C(=O)c2ccc(Cl)cc2)CC1	nt	i	nt	nt
CC(/C=N/n1c(C2CCCCC2)n[nH]c1=S)=C\c1ccccc1	8.35*	i	i	i	CHO-K1 ctr=92.0*;KCNQ1 pot spec=23.4*;KCNQ2 pot conf=-14.7;Kir21 spec=-26.1
CCOC(=O)CSc1ccc(C(=O)NCCCN2CCOCC2)cc1[N+](=O)[O-]	0.28	i	nt	nt
COc1ccc(CCNC(=O)c2ccccc2C(=O)NCCc2ccc(OC)c(OC)c2)cc1OC	nt	i	nt	nt
CCN(CC)CCCN(C(=O)c1ccccc1C)c1nc(-c2ccc(OC)cc2)cs1	0.81	i	nt	nt
O=C(c1ccco1)N1CCN(Cc2csc(-c3ccccc3Cl)n2)CC1	nt	i	nt	nt
CCCOc1ccc(C(=O)CCC(=O)OCC(=O)N(C)c2c(N)n(Cc3ccccc3)c(=O)[nH]c2=O)cc1	0.9	i	nt	nt
c1ccc(COc2ccccc2CNC23CC4CC(CC(C4)C2)C3)cc1	nt	i	42.0%*	i
SMILES	KCNQ2 pot	KCNQ2 inh	Kir21 confirm	HEK293 Tl flux	others
CCc1cc(C(=O)OC)c(NC(=O)CN2CCN(C(=O)c3ccco3)CC2)s1	1.64	i	nt	nt
CCCCCCSC1=C(C#N)C(c2ccc(C)o2)CC(=O)N1 (stereo not given)	nt	i	59.5%*	i
O=C(CSc1nc2nc(-c3cccs3)cc(C(F)(F)F)c2c(=O)[nH]1)Nc1ccc(F)c(F)c1	1.33	i	nt	nt
COc1ccccc1CNC(=O)C1=C(C)C(=O)OC12CCC(C)CC2 (stereo not given)	nt	i	nt	nt
COc1ccccc1/C=C(\NC(=O)c1ccccc1)C(=O)NCc1ccco1	0.73	i	i	i
CCOc1ccc(CSC(=N)N)cc1	1.54	i	nt	nt
COC(=O)c1ccccc1C(=O)N1CCCC(CCC(=O)NCc2ccc(F)c(F)c2)C1 (stereo not given)	nt	i	nt	nt
O=C1C(Cl)=C(N2CCC(C(=O)O)CC2)C(=O)c2ccccc21	nt	i	nt	nt
NC(N)=N/N=C/c1ccc(OCc2ccccc2)cc1	-6.77	-6.77*	16.5%*	i
CC1CCN(C(=O)CSc2ccc(-c3ccc(F)cc3)nn2)CC1	1.13	i	nt	nt
Cc1cccc(-n2c(=S)[nH]c3sc4c(c3c2=O)CCc2ccccc2-4)c1	5.61*	i	i	195.5%*	CHO-K1 ctr=-10.8;KCNQ1 pot spec=-25.5;KCNQ2 pot conf=-10.4;Kir21 spec=-25.4;KCNQ2 W236L pot=i
Clc1cccc(CN2CCCCCC2)c1Cl	nt	i	nt	nt
O=C(Cn1ncc2c3ccccc3n(Cc3ccccc3F)c2c1=O)NCC1CCCO1 (stereo not given)	5.97*	i	i	i	CHO-K1 ctr=21.9*;KCNQ1 pot spec=-17.4;KCNQ2 pot conf=-4.5;Kir21 spec=-28.6;KCNQ2 W236L pot=i
CCc1nn(C(C)C(=O)N2CCN(Cc3ccccc3)CC2)c(=O)c2cc3occc3n12 (stereo not given)	nt	i	nt	nt
O=C(C[n+]1cccc2ccccc21)c1ccc(Br)cc1	0.78	i	nt	nt
Clc1cccc(CSc2nnc(-c3sccc3-n3cccc3)o2)c1	nt	i	nt	nt
COC(=O)c1cc(NC(=O)c2cccc(C(F)(F)F)c2)c(=O)oc1C	nt	i	nt	nt
CCOc1ccc(-n2ccc(=O)c(C(=O)Nc3ccc(S(=O)(=O)Nc4ncccn4)cc3)n2)cc1	nt	i	nt	nt
O=C(Nc1ccc(Br)cc1)c1ccc(-n2cnnn2)cc1	0.26	i	nt	nt
O=c1c2ccccc2[nH]c(=S)n1C1CCCCC1	nt	i	nt	nt
Cc1ccc(NC(=S)NCCc2c[nH]c3ccccc23)c(C)c1	nt	i	76.5%*	i

Assay outcomes deposited in PubChem by Johns Hopkins Ion Channel Center.
